Results on 197 variants are retold here after a collection of fitness landscapes (doi:10.1126/science.1257360).

Over roughly 140,000 sequences, “enrichment ratio after two sorts for PhoP signalling” has its median near 0; the highest 2% begin near 11. For the sample, the highest values were picked, then their nearest neighbours and some sequences at random.

Sequences and labels used below:
B1: PhoQ; a variant is named by its letters at X, in order, P23837 (parent)
chain: MKKLLRLFFPLSLRVRFLLATAAVVLVLSLAYGMVALIGYSVSFDKTTFRLLRGESNLFYTLAKWENNKLHVELPENIDKQSPTMTLIYDENGQLLWAQRDVPWLMKMIQPDWLKSNGFHEIEADVNDTSLLLSGDHSIQQQLQEVREDDDDAEMTHSVAVNVYPATSRMPKLTIVVVDTIPVELKSSYMVWSWFIYVLSANLLLVIPLLWVAAWWSLRPIEALAKEVRELEEHNRELLNPATTRELTSLVRNLNRLLKSERERYDKYRTTLTDLTHSLKTPLXXLQXXLRSLRSEKMSVSDAEPVMLEQISRISQQIGYYLHRASMRGGTLLSRELHPVAPLLDNLTSALNKVYQRKGVNISLDISPEISFVGEQNDFVEVMGNVLDNACKYCLEFVEISARQTDEHLYIVVEDDGPGIPLSKREVIFDRGQRVDTLRPGQGVGLAVAREITEQYEGKIVAGESMLGGARMEVIFGRQHSAPKDE

The variants in the assay derive from B1. The assay can be described thus: enrichment ratio after two sorts for PhoP signalling (ratio (wild type AVST 3.29)); higher = more functional. To be noted: with PhoP (E. coli).
With MEIN, the enrichment ratio amounted to 11.2.

For MDAT, the enrichment ratio was 25.1.

Regarding MDIN, the enrichment ratio was ≤ 0.25.

Regarding MDNT, the enrichment ratio was ≤ 0.25.

Consider MEAN, for which the enrichment ratio was determined as 32.4.

For MKAN, the enrichment ratio is ≤ 0.25.

Take NEIN: the enrichment ratio was ≤ 0.25.

Take TEIN: the enrichment ratio worked out at 5.99.

Consider MFAN, for which the enrichment ratio was ≤ 0.25.

As to QEAN, the enrichment ratio is 2.7.

On to TEAN, for which the enrichment ratio was 29.6.

As for MDLT, the enrichment ratio is ≤ 0.25.

With IEYH, the enrichment ratio was ≤ 0.25.

Turning to FRYS, the enrichment ratio was ≤ 0.25.

Take FLVW: the enrichment ratio was ≤ 0.25.

Take QNFD: the enrichment ratio is ≤ 0.25.

Take RGAV: the enrichment ratio is ≤ 0.25.

For the variant SLAV, the enrichment ratio worked out at 9.05.

Consider NIAV, for which the enrichment ratio was ≤ 0.25.

Take GGAV: the enrichment ratio amounted to 23.8.

Take TLKV: the enrichment ratio turned out to be 48.4.

As to NGAV, the enrichment ratio was ≤ 0.25.

For the variant KLAV, the enrichment ratio was ≤ 0.25.

In the case of TLAV, the enrichment ratio was 11.9.

On to KLKV, for which the enrichment ratio is ≤ 0.25.

For the variant GTAV, the enrichment ratio was ≤ 0.25.

As to TGAV, the enrichment ratio came to 17.1.

Take LLKV: the enrichment ratio is ≤ 0.25.

Consider FLFA, for which the enrichment ratio worked out at 0.339.

As for HVFA, the enrichment ratio is ≤ 0.25.

With EHCF, the enrichment ratio is ≤ 0.25.

FDAV: the enrichment ratio is ≤ 0.25.

TDAV: the enrichment ratio was 11.6.

As for ADAV, the enrichment ratio came out at 5.88.

For ERLI, the enrichment ratio is ≤ 0.25.

As to VDMS, the enrichment ratio is ≤ 0.25.

Regarding PLSS, the enrichment ratio was ≤ 0.25.

With NVSS, the enrichment ratio is ≤ 0.25.

On to SDSS, for which the enrichment ratio was determined as 0.569.

Turning to SLSS, the enrichment ratio came to 6.86.

Take KYSS: the enrichment ratio was ≤ 0.25.

In the case of TVSS, the enrichment ratio was 11.6.

With TLSS, the enrichment ratio stood at 12.

SPSS: the enrichment ratio is ≤ 0.25.

As for SQSS, the enrichment ratio stood at 11.6.

Regarding SRSS, the enrichment ratio was ≤ 0.25.

For the variant SESS, the enrichment ratio turned out to be 13.9.

With VLSS, the enrichment ratio stood at 0.29.

On to RKAE, for which the enrichment ratio was ≤ 0.25.

Turning to AYPP, the enrichment ratio is ≤ 0.25.

Regarding PNHN, the enrichment ratio is ≤ 0.25.

As to VSWN, the enrichment ratio is ≤ 0.25.

For ESGC, the enrichment ratio was ≤ 0.25.

For the variant QYRN, the enrichment ratio is ≤ 0.25.

Turning to EVDI, the enrichment ratio was ≤ 0.25.

For PGYQ, the enrichment ratio was ≤ 0.25.

As to KQSS, the enrichment ratio was ≤ 0.25.

Regarding TSSS, the enrichment ratio is 14.

With TTSS, the enrichment ratio was determined as 15.9.

On to YTSS, for which the enrichment ratio is ≤ 0.25.

For FSSS, the enrichment ratio is ≤ 0.25.

With KSSS, the enrichment ratio is ≤ 0.25.

For the variant HVKP, the enrichment ratio was ≤ 0.25.

With MNYD, the enrichment ratio was ≤ 0.25.

As to VKMD, the enrichment ratio was ≤ 0.25.

As to ISKH, the enrichment ratio was ≤ 0.25.

Take KHQI: the enrichment ratio is ≤ 0.25.

Regarding HSYE, the enrichment ratio is ≤ 0.25.

Regarding AESQ, the enrichment ratio was 4.68.

Take AEVS: the enrichment ratio was 16.2.

Regarding AESS, the enrichment ratio was 16.3.

On to AEVY, for which the enrichment ratio was found to be 6.64.

As for AEVK, the enrichment ratio was ≤ 0.25.

As for AENK, the enrichment ratio is ≤ 0.25.

In the case of AEVI, the enrichment ratio was determined as 17.5.

Take AETC: the enrichment ratio amounted to 36.7.

In the case of AEKC, the enrichment ratio was ≤ 0.25.

For AEVA, the enrichment ratio was ≤ 0.25.

Take AEVE: the enrichment ratio came out at 7.98.

As for AETH, the enrichment ratio is 0.824.

With QGNI, the enrichment ratio was ≤ 0.25.

For WYRH, the enrichment ratio is ≤ 0.25.

Turning to EKKS, the enrichment ratio is ≤ 0.25.

As for RHGF, the enrichment ratio is ≤ 0.25.

REAM: the enrichment ratio is ≤ 0.25.

Turning to PMYC, the enrichment ratio is ≤ 0.25.

As for VLES, the enrichment ratio was ≤ 0.25.

In the case of QQHF, the enrichment ratio was ≤ 0.25.

Regarding GTWR, the enrichment ratio was ≤ 0.25.

KCDP: the enrichment ratio is ≤ 0.25.

Turning to VWMG, the enrichment ratio was ≤ 0.25.

As for AIVF, the enrichment ratio came to 2.34.

As to MAVL, the enrichment ratio came to 2.43.

Regarding AEVF, the enrichment ratio is 14.3.

In the case of NEVL, the enrichment ratio was ≤ 0.25.

AETD: the enrichment ratio is ≤ 0.25.

Regarding AETA, the enrichment ratio was 5.73.

In the case of AEVG, the enrichment ratio worked out at 6.84.

Take MEVL: the enrichment ratio turned out to be 11.6.

For AETI, the enrichment ratio amounted to 16.8.

For the variant QEVF, the enrichment ratio is ≤ 0.25.

Turning to AEVC, the enrichment ratio was determined as 14.6.

ERYW: the enrichment ratio is ≤ 0.25.

Turning to TEFV, the enrichment ratio turned out to be 8.47.

On to FYGK, for which the enrichment ratio is ≤ 0.25.

FRYA: the enrichment ratio was ≤ 0.25.

For WKER, the enrichment ratio is ≤ 0.25.

FREH: the enrichment ratio was ≤ 0.25.

For EDQF, the enrichment ratio is ≤ 0.25.

On to PKWA, for which the enrichment ratio was ≤ 0.25.

As to MNPT, the enrichment ratio was ≤ 0.25.

As to WRCA, the enrichment ratio is ≤ 0.25.

Regarding GWPN, the enrichment ratio was ≤ 0.25.

Consider AEHF, for which the enrichment ratio was ≤ 0.25.

Regarding AEVM, the enrichment ratio was determined as 46.8.

AEGM: the enrichment ratio is ≤ 0.25.

In the case of AETV, the enrichment ratio is 22.9.

Turning to AETS, the enrichment ratio came out at 20.8.

For the variant AETF, the enrichment ratio stood at 9.37.

Consider AETM, for which the enrichment ratio is ≤ 0.25.

Turning to AERM, the enrichment ratio was ≤ 0.25.

For AESK, the enrichment ratio was ≤ 0.25.

Regarding AEDV, the enrichment ratio is ≤ 0.25.

With AETE, the enrichment ratio was 8.78.

With AESF, the enrichment ratio came out at 14.8.

For RWWL, the enrichment ratio was ≤ 0.25.

As to RSVA, the enrichment ratio is ≤ 0.25.

For the variant ECQN, the enrichment ratio was ≤ 0.25.

Take VEAF: the enrichment ratio was ≤ 0.25.

AETQ: the enrichment ratio was ≤ 0.25.

With AQQC, the enrichment ratio was ≤ 0.25.

With AESC, the enrichment ratio worked out at 32.1.

With AEEL, the enrichment ratio is ≤ 0.25.

For AEQC, the enrichment ratio came to 16.

AEPC: the enrichment ratio is ≤ 0.25.

On to AEKS, for which the enrichment ratio is ≤ 0.25.

Consider AERL, for which the enrichment ratio was ≤ 0.25.

Take AEVL: the enrichment ratio was determined as 17.5.

For AETW, the enrichment ratio is 11.3.

For the variant AEFW, the enrichment ratio is ≤ 0.25.

For the variant AKQC, the enrichment ratio is ≤ 0.25.

Consider YVCN, for which the enrichment ratio was ≤ 0.25.

For the variant DGHV, the enrichment ratio was ≤ 0.25.

With VIEF, the enrichment ratio was ≤ 0.25.

For the variant WKPN, the enrichment ratio was ≤ 0.25.

As for EKAV, the enrichment ratio is ≤ 0.25.

For STCK, the enrichment ratio stood at 12.3.

STCE: the enrichment ratio amounted to 13.1.

On to STHE, for which the enrichment ratio was ≤ 0.25.

Consider STCI, for which the enrichment ratio was determined as 12.3.

As to YTCE, the enrichment ratio was ≤ 0.25.

SRCK: the enrichment ratio was ≤ 0.25.

On to YTCK, for which the enrichment ratio is ≤ 0.25.

SRPM: the enrichment ratio was ≤ 0.25.

Regarding STCA, the enrichment ratio is 7.48.

Regarding SPPM, the enrichment ratio is ≤ 0.25.

As to STCS, the enrichment ratio was 10.8.

STPM: the enrichment ratio was found to be 15.9.

With TPLS, the enrichment ratio is ≤ 0.25.

Regarding QDRE, the enrichment ratio is ≤ 0.25.

On to ICDP, for which the enrichment ratio is ≤ 0.25.

Turning to QAMT, the enrichment ratio is ≤ 0.25.

Turning to QYWL, the enrichment ratio was ≤ 0.25.

For the variant FCIR, the enrichment ratio is ≤ 0.25.

With RNQK, the enrichment ratio was ≤ 0.25.

With LNAP, the enrichment ratio was ≤ 0.25.

On to THWI, for which the enrichment ratio is ≤ 0.25.

For the variant YKPH, the enrichment ratio was ≤ 0.25.

On to VKLF, for which the enrichment ratio was ≤ 0.25.

For the variant AGWK, the enrichment ratio was ≤ 0.25.

For the variant VFCH, the enrichment ratio was ≤ 0.25.

On to TEMH, for which the enrichment ratio was found to be 134.

Take NRMH: the enrichment ratio was ≤ 0.25.

For GNCH, the enrichment ratio worked out at 3.45.

Turning to HECH, the enrichment ratio turned out to be 12.7.

As for TCCH, the enrichment ratio came to 7.95.

For the variant HECF, the enrichment ratio is ≤ 0.25.

As to HECI, the enrichment ratio worked out at 6.73.

For VECH, the enrichment ratio is 24.1.

Consider GMCH, for which the enrichment ratio amounted to 16.1.

On to HRMH, for which the enrichment ratio was ≤ 0.25.

GMMH: the enrichment ratio was ≤ 0.25.

As for GFPY, the enrichment ratio was ≤ 0.25.

For DYYD, the enrichment ratio was ≤ 0.25.

EPTC: the enrichment ratio is ≤ 0.25.

Regarding QQYH, the enrichment ratio is ≤ 0.25.

Consider QHTA, for which the enrichment ratio is ≤ 0.25.

On to ETDE, for which the enrichment ratio is ≤ 0.25.

Regarding HVCH, the enrichment ratio was ≤ 0.25.

In the case of HPCH, the enrichment ratio is ≤ 0.25.

MFCH: the enrichment ratio is ≤ 0.25.

For the variant MECH, the enrichment ratio stood at 56.6.

With NECH, the enrichment ratio was 18.

For the variant DMCH, the enrichment ratio was ≤ 0.25.

For the variant QECH, the enrichment ratio is ≤ 0.25.

YWCH: the enrichment ratio is ≤ 0.25.

TECH: the enrichment ratio worked out at 27.7.
